TROY signal inh: inhibitors of TROY-dependent NF-kB signaling; Q293 LMP1-TROYcd NF-kB luciferase reporter, 4 h; inhibition, % at 10 µM; 360,000 tested, 0.98% active;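 active = compounds whose plate-normalised and pattern-corrected inhibition of the luciferase reporter signal at the single screening dose is 50% or more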
LGR2 inh: inhibitors of bursicon-induced Drosophila LGR2 receptor cAMP signaling; inhibition, % at 9.99 µM; AID 720647; HEK293 LGR2, CRE-luciferase, bursicon-stimulated, 4 h; 380,000 tested, 0.35% active;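 active = drop in luminescence signal, shown as inhibition above about 50% in the replicate tests, limit read from the data, passing the limit was not always enough; inconclusive = probably only some replicates passing the limit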;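 also: agonist challenge used bursicon conditioned medium at about half maximal strength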
TWEAK Fn14 block: inhibitors of TWEAK-Fn14 interaction signaling. 360,000 tested, 2% active. inhibition, % at 10 µM. TWEAK-stimulated Fn14 reporter cells, luciferase luminescence, 8 h; in the data active = inhibition above about 50%
HSP90 inh: inhibitors of HSP90 luciferase refolding in rabbit reticulocyte lysate; luciferase refolding luminescence, 3 h; inhibition, % at 5.6 µM; 290,000 tested, 0.91% active; AID 1789;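 active = inhibition above the screen-wide mean plus 3 SD, computed separately per campaign, cut at about 16% in these data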;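 also: 0% = DMSO wells and 100% = 60 µM geldanamycin wells; inhibitors lower the luminescence because luciferase stays unfolded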
Starred values were filed as active, the others as inactive. An excerpt weighted towards active compounds, which were near 2.2% of everything screened.

What do the screens show for `CC(C)C(=O)Nc1ccc2c(c1)C(=O)N(C)[C@@H]1CC[C@@H](CC(=O)NC3CCCC3)O[C@@H]1CO2`?
LGR2 inh: 3

Results for Cc1ccc(-c2nnc(CSc3nc(C(C)C)nc4sc(C)c(C)c34)o2)cc1 ?
TWEAK Fn14 block: 83*; HSP90 inh: 0

What do the screens show for `O=C(Cn1ccc2ccccc2c1=O)NCCC(=O)Nc1ccc2c(c1)OCCO2`?
TROY signal inh: 36; TWEAK Fn14 block: 57*; HSP90 inh: 0

Results for O=C(Nc1ccc(Cl)cc1)Nc1nnc(CSc2ccc(Cl)cc2)s1 ?
TROY signal inh: -1; LGR2 inh: 0; TWEAK Fn14 block: 64*; HSP90 inh: 3

Results for COc1ccc2c3c(n(C)c2c1)[C@H](CO)N(C(=O)CN1CCOCC1)CC31CCN(C(=O)C2CC2)CC1 ?
LGR2 inh: 26

Results for Cc1ccc(C)c(Cn2nnc3c(=O)[nH]c(C(=O)NCc4ccco4)nc32)c1 ?
TROY signal inh: 7; LGR2 inh: -14; TWEAK Fn14 block: 26; HSP90 inh: 2

Results for CN(Cc1ccccc1)C(=O)N[C@@H](Cc1ccccc1)C(=O)O ?
TWEAK Fn14 block: 81*; HSP90 inh: 4

Results for CCC(C)N1C(=O)S/C(=C/c2ccc(N3CCOCC3)cc2C)C1=O (stereo not given) ?
TROY signal inh: 33; LGR2 inh: -69; TWEAK Fn14 block: 51*; HSP90 inh: 4

How did Cn1nnnc1Sc1ncnc2scc(-c3ccccc3Br)c12 do in these assays?
TROY signal inh: 30; LGR2 inh: 20; TWEAK Fn14 block: 39

What do the screens show for `Cc1ccc(N(CCC#N)C(=O)CCl)cc1C`?
TROY signal inh: 3; LGR2 inh: -1; TWEAK Fn14 block: 56*; HSP90 inh: 5

Results for C[C@@H]1CN([C@H](C)CO)C(=O)c2cc(Br)cnc2O[C@H]1CN(C)C(=O)C1CCC1 ?
LGR2 inh: 10

Results for COC1C(CO)OC(n2c3c(Cl)cccc3c3c4c(c5c6cccc(Cl)c6[nH]c5c32)C(=O)NC4=O)C(O)C1O (stereo not given) ?
TROY signal inh: 18; LGR2 inh: 60*; TWEAK Fn14 block: 0

How did OC[C@@H]1CN(Cc2ccc(-c3ccccc3)cc2)C[C@H](n2cnc3c(NCc4ccc(F)cc4)ncnc32)O1 do in these assays?
TROY signal inh: 50*; LGR2 inh: 14; TWEAK Fn14 block: 88*

Results for O=C(NCC[C@@H]1CC[C@@H](NS(=O)(=O)c2ccc(Oc3ccccc3)cc2)[C@@H](CO)O1)C1CC1 ?
LGR2 inh: -15

How did O=C(CCl)NCCNC(=O)c1cc(OCC(F)(F)F)ccc1OCC(F)(F)F do in these assays?
TROY signal inh: -11; LGR2 inh: 39; TWEAK Fn14 block: 13; HSP90 inh: 3

How did COc1cccc(NC(=O)Nc2nnc(CC(=O)Nc3ccccc3)s2)c1 do in these assays?
TROY signal inh: 30; LGR2 inh: -1; TWEAK Fn14 block: 51*; HSP90 inh: -6

Results for NCC[C@H]1CC[C@H](NS(=O)(=O)Cc2ccccc2)[C@@H](CO)O1 ?
LGR2 inh: 89*

How did COc1ccc(S(=O)(=O)N[C@@H]2CC[C@@H](CC(=O)O)O[C@H]2CO)cc1 do in these assays?
LGR2 inh: 6

Results for C[C@@H]1CN([C@H](C)CO)C(=O)c2cccc(NS(C)(=O)=O)c2O[C@H]1CN(C)C(=O)NC1CCCCC1 ?
LGR2 inh: 8

What do the screens show for `CCOc1cc(N(CC)CC)ccc1/C=C(/C#N)c1nc2ccccc2[nH]1`?
TROY signal inh: 60*; TWEAK Fn14 block: 69*; HSP90 inh: 18*

What do the screens show for `CCc1nccn1C(=O)c1cnn2c(C(F)F)cc(-c3ccc(C)cc3)nc12`?
TROY signal inh: 8; LGR2 inh: -11; TWEAK Fn14 block: 54*; HSP90 inh: 4

What do the screens show for `O=C(Cc1ccccc1)N1C[C@H]2[C@@H](c3ccccc31)[C@H](CO)N2C(=O)Nc1ccc(F)cc1`?
LGR2 inh: -4

What do the screens show for `O=C(C[C@H]1CC[C@H]2[C@@H](COC[C@@H](O)CN2Cc2cc(F)ccc2F)O1)N[C@@H]1CCN(Cc2ccccc2)C1`?
LGR2 inh: -6

How did O=C(Nc1nc(-c2cccs2)cs1)c1ccc(S(=O)(=O)N2CCCC2)cc1 do in these assays?
TROY signal inh: 66*; TWEAK Fn14 block: 93*; HSP90 inh: 6

How did CCCNC(=O)c1cc(-c2ccc3c(c2)OCO3)on1 do in these assays?
TROY signal inh: -14; LGR2 inh: -21; TWEAK Fn14 block: 51*; HSP90 inh: 14

How did O=C(C[C@@H]1C=C[C@H](NC(=O)C2CC2)[C@@H](CO)O1)Nc1nccs1 do in these assays?
LGR2 inh: 9

What do the screens show for `c1cc(-c2cc3cc(N4CCOCC4)ccc3o2)cs1`?
TROY signal inh: 38; LGR2 inh: -13; TWEAK Fn14 block: 65*

Results for CC(=O)N(C)C[C@H]1Oc2ncc(-c3ccccc3F)cc2C(=O)N([C@@H](C)CO)C[C@@H]1C ?
LGR2 inh: 3

How did O=C(NC(=S)Nc1cc([N+](=O)[O-])ccc1O)c1ccc2c(c1)OCO2 do in these assays?
TROY signal inh: 70*; LGR2 inh: inconclusive; TWEAK Fn14 block: 71*; HSP90 inh: 10

How did COc1cccc(-n2nc(C(N)=O)c(O)cc2=O)c1 do in these assays?
TROY signal inh: 12; LGR2 inh: -15; TWEAK Fn14 block: 8; HSP90 inh: 1

What do the screens show for `COc1ccc(-c2cn3c(C)c(C(=O)N4CCN(c5ccccc5)CC4)sc3n2)cc1`?
TROY signal inh: -4; LGR2 inh: -13; TWEAK Fn14 block: 19

Results for CCOC(=O)c1ccc(-c2ccc(/C=N/NC(=O)CN(c3ccccc3Cl)S(C)(=O)=O)o2)cc1 ?
TROY signal inh: 20; LGR2 inh: -54; TWEAK Fn14 block: 71*; HSP90 inh: 1

How did COc1ccc(CN(C)C[C@H]2Oc3ccc(NS(=O)(=O)c4ccc(OC)cc4)cc3CC(=O)N([C@@H](C)CO)C[C@@H]2C)cc1 do in these assays?
LGR2 inh: -4

How did OCCC1CN(Cc2cc(F)ccc2-n2cccn2)CCN1C1CCCC1 (stereo not given) do in these assays?
TROY signal inh: 8; LGR2 inh: -12; TWEAK Fn14 block: 91*; HSP90 inh: 6

What do the screens show for `C=CCn1c(SCC(=O)N2CCCCCC2)nc2ccccc2c1=O`?
TROY signal inh: 3; LGR2 inh: -9; TWEAK Fn14 block: 73*; HSP90 inh: -2

How did CCOC(=O)NC(=O)COC(=O)CCCSc1nc2ccccc2s1 do in these assays?
TROY signal inh: 27; LGR2 inh: -12; TWEAK Fn14 block: 54*; HSP90 inh: 10

Results for C=C1C(=O)C=C2CN(C(=O)c3ccccc3)[C@@](Cc3ccc(F)cc3)(C(=O)OC)[C@@H]12 ?
TROY signal inh: 81*; TWEAK Fn14 block: 105*; HSP90 inh: 18*

What do the screens show for `C[C@@H]1CN([C@H](C)CO)C(=O)c2cc(C#CCc3ccccc3)cnc2O[C@@H]1CN(C)Cc1ccccc1`?
LGR2 inh: 5

How did COc1ccc2c(c1)c(CC(=O)Nc1nnc(C3CC3)s1)c(C)n2C(=O)c1ccc(Cl)cc1 do in these assays?
TROY signal inh: 53*; LGR2 inh: 24; TWEAK Fn14 block: 58*; HSP90 inh: 13

Screens as filed in PubChem.
